Screens deposited in PubChem by NMMLSC.
The list is not random: actives were taken first. Their share in the collection is about 1.2%.
RGS8-Gao reg: regulators of human RGS8-Galphao interaction | hit rate 0.34% among 220,000 | response (percent of control binding), % at 10 µM | multiplexed bead flow cytometry, RGS8-Galphao binding; actives lie on both sides | P09471 | AID 1423; in the data active = response below about 60% or above about 140%; inactive = in between;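 also: Galphao activated as the GDP aluminium fluoride complex binding bead-coupled RGS8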
Target sequence (P09471 whole entry, looked up): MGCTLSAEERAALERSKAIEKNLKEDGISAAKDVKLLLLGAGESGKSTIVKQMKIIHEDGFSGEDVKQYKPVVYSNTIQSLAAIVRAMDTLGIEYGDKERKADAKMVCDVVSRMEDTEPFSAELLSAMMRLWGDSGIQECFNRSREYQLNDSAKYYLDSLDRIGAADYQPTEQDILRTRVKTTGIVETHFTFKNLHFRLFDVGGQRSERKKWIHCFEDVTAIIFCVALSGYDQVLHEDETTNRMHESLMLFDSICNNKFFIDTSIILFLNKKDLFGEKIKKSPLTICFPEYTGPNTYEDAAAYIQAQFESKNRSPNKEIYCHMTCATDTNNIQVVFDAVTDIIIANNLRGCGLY
Avidin fluor: avidin bead compound fluorescence profile; fluorescence (KMESF) at 10 µM; hit rate 0.38% among 220,000; Avidin beads, compound fluorescence 488/530 nm, flow cytometry; stronger effect = higher value; in the data active = fluorescence above about 47
GSH fluor: GSH bead compound fluorescence profile. GSH beads flow cytometry, compound fluorescence 488/530 nm; stronger effect = higher value. AID 1776. fluorescence (KMESF) at 10 µM. hit rate 0.25% among 190,000; in the data active = fluorescence above about 89;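 also: glutathione beads carrying GST-tagged Bcl family fusion proteins plus one bare bead set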
RGS7-Gao reg: human RGS7-Galphao interaction regulation; P09471; Multiplexed bead flow cytometry, RGS7-Galphao binding; actives lie on both sides; binding response (% of control), % at 10 µM; hit rate 0.35% among 220,000; AID 1439; in the data active = binding response below about 49% or above about 150%; inconclusive = no clear call, values can overlap the other calls; inactive = in between;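 also: fluorescent Galphao held in activated GDP-AlF4 state binding bead-coupled RGS7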
RGS4-Gao reg: modulates binding of RGS4 to human Galphao | binding response (% of control), % at 10 µM | hit rate 0.33% among 220,000 | Multiplexed bead flow cytometry; actives lie on both sides | P09471; in the data active = binding response below about 49% or above about 150%; inactive = in between;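 also: fluorescent Galphao activated with aluminum fluoride binding bead-coupled RGS4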
RGS16-Gao: regulators of human RGS16-Galphao interaction; bead-based flow cytometry RGS16-Galphao binding, fluorescence; actives lie on both sides; binding response (% of control), % at 10 µM; hit rate 0.38% among 220,000; AID 1441; O15492+P09471;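 also: Galphao activated by GDP with aluminum fluoride before binding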
RGS4-Gao HTS: modulates binding between human RGS4 and Galphao; shares compounds with RGS16-Gao; multiplexed bead flow cytometry, RGS–Galpha-o binding; RGS4–Galpha-o binding response, % at 10 µM; hit rate 99% among 1,600; AID 1504;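 also: fluorescently labeled Galpha-o bound to GDP with aluminium fluoride binding biotinylated RGS beads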
Biotin-avidin: biotin-avidin bead binding disruption counter-screen | shares compounds with RGS16-Gao | streptavidin beads, fluorescein-biotin binding, flow cytometry | inhibition, % at 10 µM | 1,700 tested, under 10 active;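 active = inhibition above 50%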;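 also: median green fluorescence of gated singlet beads compared with DMSO control wells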
RGS8-Gao single: RGS8-Galphao interaction regulation, single point confirmation; shares compounds with RGS16-Gao; binding response (% of control), % at 10 µM; hit rate 3% among 1,700; bead-based flow cytometry RGS8-Galphao binding, fluorescence; actives lie on both sides; in the data active = binding response below about 72% or above about 130%; inactive = in between;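 also: Galphao activated as GDP AlF4 complex before binding bead RGS8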
RGS7-Gao confirm: confirmation of regulators of human RGS7-Galphao interaction; bead-based flow cytometry RGS7-Galphao binding; actives lie on both sides; shares compounds with RGS16-Gao; hit rate 7.8% among 1,700; response (percent of control binding), % at 10 µM; in the data active = response below about 75% or above about 130%; inactive = in between;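 also: fluorescent Galphao activated with GDP and aluminum fluoride binding bead-coupled RGS7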
RGS16-Gao conf: RGS16-Galphao interaction regulation, single point confirmation; hit rate 4% among 1,700; bead-based flow cytometry, RGS16-Galphao binding; actives lie on both sides; AID 1838; shares compounds with RGS16-Gao; response (% of control binding), % at 10 µM; in the data active = response below about 74% or above about 130%; inactive = in between;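 also: Galphao activated as the GDP aluminium fluoride complex binding bead-coupled RGS16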
RGS4-Gao confirm: RGS4-Galphao interaction regulation, single point confirmation | RGS4-Galphao binding, multiplexed bead flow cytometry; actives lie on both sides | hit rate 4% among 1,700 | shares compounds with RGS16-Gao | AID 1840 | binding response (% of control), % at 10 µM; in the data active = binding response below about 74% or above about 130%; inactive = in between
RGS19-Gao conf: RGS19-Galphao interaction regulation, single point confirmation; shares compounds with RGS16-Gao; bead-based flow cytometry RGS19-Galphao binding; actives lie on both sides; response (percent of control binding), % at 10 µM; hit rate 5% among 1,700; AID 1841; in the data active = response below about 50% or above about 160%; inactive = in between
Target sequence (P09471 whole entry, looked up): as above
Target sequence (P49795 whole entry, looked up): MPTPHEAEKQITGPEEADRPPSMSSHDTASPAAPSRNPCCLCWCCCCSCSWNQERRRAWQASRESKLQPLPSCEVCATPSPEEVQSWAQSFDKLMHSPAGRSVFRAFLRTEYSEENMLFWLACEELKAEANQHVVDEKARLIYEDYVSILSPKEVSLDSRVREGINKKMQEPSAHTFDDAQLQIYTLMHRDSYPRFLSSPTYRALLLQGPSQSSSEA
Hits are given with their value; n = inactive; u = inconclusive; x = no result given; [ ] = dose if it differs, or a comment. Unless noted, no rule for the calls is given here.

SMILES | RGS8-Gao reg | Avidin fluor | GSH fluor | RGS7-Gao reg | RGS4-Gao reg | RGS16-Gao | RGS4-Gao HTS | Biotin-avidin | RGS8-Gao single | RGS7-Gao confirm | RGS16-Gao conf | RGS4-Gao confirm | RGS19-Gao conf
CCOc1ccc(-c2nnc(-c3ccc(OC)cc3)o2)cc1 | 14 | n | n | 18 | 24 | 11 | x | n | n | n | n | n | n
COC(=O)C1(Cc2ccccc2)NC(c2ccc(F)cc2)C2C(=O)N(C)C(=O)C21 (configuration not stated) | 38 | n | n | 40 | 32 | -7.0 | x | n | n | 63 | n | 72 | n
CCCC(=O)Nc1ccc(-c2nc3cc(C)ccc3o2)cc1 | n | n | n | n | n | n | x | x | x | x | x | x | x
Cc1ccc(-n2cccc2/C=C2/C(=N)N3C(=NC2=O)SN=C3S(C)(=O)=O)cc1Cl | n | n | n | 45 | n | n | 72 | x | x | x | x | x | x
Fc1ccccc1N1CC(c2ccccc2)C(c2cccs2)=N1 (configuration not stated) | 9.2 | n | n | 15 | 21 | n | x | n | n | n | n | n | n
CCc1nc(C)ccc1OC(=O)C12CC3CC(CC(C3)C1)C2 | n | n | n | n | n | n | x | x | x | x | x | x | x
Cc1ccc(S(=O)(=O)Nc2ccc(N3CCOCC3)cc2)cc1 | n | n | n | n | n | -64.2 | 86.0 | n | n | n | n | n | n
Cc1ncc([N+](=O)[O-])n1Cc1cccc(F)c1 | n | n | n | n | n | n | x | x | x | x | x | x | x
O=C(c1ccccc1)c1c[nH]c(C(=O)NNc2ccccc2)c1 | n | n | n | n | n | n | x | x | x | x | x | x | x
O=C(NC1CCCCC1)c1ccc(N2CCCC2=O)cc1 | n | n | n | n | n | 211.1[activator] | 108.2 | x | x | x | x | x | x
Cc1cc(-c2n[nH]c(=S)n2Cc2ccco2)n(C)n1 | n | n | n | n | n | 10.2 | 90.3 | n | n | n | n | n | n
CCN1CCCC1CNC(=O)c1ccc(N2CCOCC2)c(NS(=O)(=O)c2ccc(OC)cc2)c1 (configuration not stated) | n | n | n | n | n | n | x | x | x | x | x | x | x
CCSc1nnc(NC(=O)C(CC)(C(F)(F)F)C(F)(F)F)s1 | n | n | n | n | n | n | x | x | x | x | x | x | x
CC(C)Oc1ccc(C(=O)NC(Cc2c[nH]c3ccccc23)C(=O)NN)cc1 (configuration not stated) | n | n | x | u | n | n | x | x | x | x | x | x | x
Cc1ccc(C(=O)C2Oc3ccccc3C3CC(c4ccc(C)cc4)=NN23)cc1 (configuration not stated) | 57 | n | n | n | n | n | 79 | n | n | n | n | n | n
C#CCOCCOCCOCCNc1nc(N2CCN(C(=O)[C@H]([C@@H](C)CC)n3cc([C@@H](N)CO)nn3)CC2)nc(N2CCN(C(=O)[C@H]([C@@H](C)CC)n3cc([C@@H](N)Cc4ccc(O)cc4)nn3)CC2)n1 | 41 | n | n | 18 | 22 | 18 | x | n | n | n | n | n | n
CNc1nc(-c2ccc3c(c2)CCN3C(=O)c2ccccc2C)cs1 | 59 | n | n | n | n | n | 84 | n | n | n | n | n | n
O=C(CNC(=S)N(Cc1ccccc1Cl)C1CCCC1)NCCN1CCOCC1 | n | n | n | n | n | n | x | x | x | x | x | x | x
O=C(O)CCC(=O)NN1C(=O)c2ccccc2NC1c1ccc(F)cc1 (configuration not stated) | n | n | x | u | n | n | x | x | x | x | x | x | x
CN(C)CCn1c(N)nc2ccccc21 | n | n | x | u | n | n | x | x | x | x | x | x | x
CCOc1ccc(C(=O)N[C@H](C(=O)Nc2cccc(S(=O)(=O)N3CCCCC3)c2)C(C)C)cc1 | n | n | n | n | n | 4.6 | 90 | n | n | n | n | n | n
COc1ccc(CCN2C(=NC(C)=O)SC3CS(=O)(=O)CC32)cc1OC (configuration not stated) | n | n | x | u | n | n | x | x | x | x | x | x | x
Oc1ccc(/C=C/c2nc(-c3ccccc3O)n(-c3ccccc3)n2)cc1 | n | n | n | n | n | n | x | x | x | x | x | x | x
CC(OC(=O)c1cc2sccc2n1C)C(=O)NCC1CCCO1 (configuration not stated) | n | n | n | n | n | n | x | x | x | x | x | x | x
CCN1CCN(C(=O)Cn2cnc3sc(C)c(S(=O)(=O)N4CCN(c5ncccn5)CC4)c3c2=O)CC1 | n | n | n | n | n | n | x | x | x | x | x | x | x
SMILES | RGS8-Gao reg | Avidin fluor | GSH fluor | RGS7-Gao reg | RGS4-Gao reg | RGS16-Gao | RGS4-Gao HTS | Biotin-avidin | RGS8-Gao single | RGS7-Gao confirm | RGS16-Gao conf | RGS4-Gao confirm | RGS19-Gao conf
O/N=C/c1ccc(OCc2ccccc2)c(Br)c1 | n | n | n | n | n | 3.0 | 84 | n | n | n | n | n | n
O=C(CNCCN1CCOCC1)Nc1ccccc1Sc1ccccc1 | n | n | n | n | n | 227[activator] | 110 | n | n | n | n | n | n
Clc1ccc(Cl)c2sc(N3CCCC3)nc12 | n | n | n | n | n | n | x | x | x | x | x | x | x
CCCCC(=O)N(Cc1ccc(F)cc1)C1CCS(=O)(=O)C1 (configuration not stated) | n | n | x | u | n | n | x | x | x | x | x | x | x
COc1ccc(-c2nc(-n3c(C)c(C(C)=O)c(C(C)=O)c3C)sc2C)cc1 | 56 | n | n | 44 | 47 | n | x | n | n | n | n | n | n
COc1ccc(OCCOc2ccccc2[N+](=O)[O-])cc1 | n | n | n | n | n | 180[activator] | 117 | n | n | n | n | n | n
Cc1ccc(S(=O)(=O)NC(=O)NCc2ccccc2)cc1 | n | n | n | n | n | n | x | x | x | x | x | x | x
COc1ccc2c(c1OC)C(=O)OC2Nc1ncc(Br)cc1Br (configuration not stated) | n | n | n | n | n | 188[activator] | 124 | n | n | n | n | n | n
COC(=O)C1=C(N)Oc2cc(C)n(Cc3cccnc3)c(=O)c2C1c1cccc(OC)c1OC (configuration not stated) | n | 148 | n | 240[activator] | n | n | 125 | n | n | n | n | n | n
COc1ccccc1C(=O)NN1C(=O)/C(=C/c2cccn2C)SC1=S | x | 95 | x | x | x | x | x | n | n | n | n | n | n
O=C(c1cc2c(s1)-c1ccccc1S(=O)(=O)C2)N1CCN(Cc2ccccc2)CC1 | n | 151 | n | 276[activator] | n | n | 132 | n | n | n | n | n | n
NC(=O)c1oc2ccccc2c1NC(=O)c1ccco1 | n | n | n | n | n | n | x | x | x | x | x | x | x
